Most compounds without a hit are left out; they make up all but 11% or so of the library.
Sfp PPTase inh: qHTS Assay for Inhibitors of Bacillus subtilis Sfp phosphopantetheinyl transferase (PPTase). Biochemical Sfp PPTase activity, qHTS. AID 1490, 2009. hit rate 3.5% among 310,000. Potency, µM, usual class: inhibitors. 4'-phosphopantetheinyl transferase ffp (Bacillus subtilis), Q9F4F7;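 also: the enzyme is Sfp with the accession as filed and its product quenches rhodamine fluorescence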
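After 15 min at room temperature with compound, 15 nM Sfp received 5 uM rhodamine-CoA plus 12.5 uM BHQ-2-ybbR (50 mM Hepes pH 7.6, 10 mM MgCl2). Rate came from the fluorescence difference over 30 min, ex 525/em 598 nm.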
G9a block: qHTS Assay for Inhibitors of Histone Lysine Methyltransferase G9a; hit rate 8.8% among 350,000; Potency, µM (doses to about 102 µM), hits mostly inhibitors; G9a H3K9 monomethylation, AlphaScreen, 2 h; Histone-lysine N-methyltransferase EHMT2 (Homo sapiens), Q96KQ7; also: nearly all actives have a fitted effect of over 75% in size
Target sequence (Q96KQ7 913-1193 limits assumed): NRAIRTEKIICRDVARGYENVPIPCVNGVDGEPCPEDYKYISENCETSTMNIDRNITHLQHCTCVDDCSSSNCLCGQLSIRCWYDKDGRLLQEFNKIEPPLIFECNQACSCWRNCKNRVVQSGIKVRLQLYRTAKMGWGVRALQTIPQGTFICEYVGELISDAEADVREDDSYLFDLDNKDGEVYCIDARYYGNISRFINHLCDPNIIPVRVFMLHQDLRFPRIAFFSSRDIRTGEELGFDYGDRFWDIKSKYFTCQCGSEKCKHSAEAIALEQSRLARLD
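AlphaScreen detection with an anti-monomethyl H3K9 antibody quantified product after a 2 h room-temperature reaction containing 500 nM biotinylated H3K9 peptide, 20 µM SAM and 20 nM enzyme, which had been preincubated 15 min with compound.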
Tau fibril FP: qHTS for Inhibitors of Tau Fibril Formation, Fluorescence Polarization; AID 1468, 2008; hit rate 0.39% among 280,000; Potency, µM (titrated, usually from 57.7 µM), actives largely listed as inhibitors; K18 P301L tau heparin fibrillization, Alexa594 FP, 6 h; Microtubule-associated protein tau (Homo sapiens), P10636; also: nearly all actives have a fitted effect of over 55% in size
Target sequence (P10636 561-689 P618L limits assumed): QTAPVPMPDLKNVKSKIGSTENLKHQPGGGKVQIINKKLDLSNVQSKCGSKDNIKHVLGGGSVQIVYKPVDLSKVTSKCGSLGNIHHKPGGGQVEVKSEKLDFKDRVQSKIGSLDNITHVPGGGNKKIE
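Recombinant K18 P301L […], labeled with Alexa 594 at 0.24 uM over 15 uM unlabeled; heparin inducer 20 uM final; 37 C, 6 hr; FP endpoint.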
Tau fluor cs: Counterscreen qHTS for Inhibitors of Tau Fibril Formation, Fluorescence Polarization; tau K18 P301L Alexa594 fluorescence, heparin fibrillization; Potency, µM (highest dose often 57.7 µM); hit rate 0.93% among 280,000; AID 1463, 2008; also: nearly all actives have a fitted effect of over 55% in size
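Human tau K18 P301L (15 uM unlabeled, 0.24 uM Alexa 594-labeled) in 100 mM sodium acetate pH 7 with 20 uM heparin, 6 hr at 37 C. ThT 30 uM added, 1 hr ambient; Alexa 594 FP and total fluorescence read at 555/632 nm.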
FBPA coupling cs: qHTS Assay for Inhibitors of Fructose-1,6-bisphosphate Aldolase from Giardia Lamblia: Coupling assay counterscreen; coupling enzyme system counterscreen, AmpLite Red fluorescence; activity change, negative = inhibition, % at 58.2 µM, hits read low; hit rate 0.67% among 290,000; AID 2472, 2010; in the data active = activity change below about -30%
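Activity here indicates interference with the coupling reaction, not aldolase inhibition. Compounds at 57.5 uM final met coupling enzymes for 10 min at RT; substrate and AmpLite Red detection followed, with a 525/598 nm fluorescence read after 20 min.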
Tau ThT inhib: qHTS for Inhibitors of Tau Fibril Formation, Thioflavin T Binding. recombinant tau K18 P301L (four-repeat tau fragment), heparin-induced fibrillization, ThT fluorescence. Microtubule-associated protein tau (Homo sapiens), P10636. Potency, µM (series often up to 57.4 µM), actives largely listed as inhibitors. hit rate 2.1% among 270,000. AID 1460, 2008; also: nearly all actives have a fitted effect of over 55% in size
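Heparin-induced fibrillization of the P301L-mutant K18 repeat-domain fragment of human tau was followed by ThT binding in quantitative high-throughput format.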
Each line names hits and unclear results; the compound was inactive in the other large screens; [ ] = dose if it differs, or a comment. Unless noted, calls follow the shape of the dose curve; as a rule, active = well fitted curve in the direction sought with a large enough effect; inconclusive = small, poorly fitted or top-dose-only effect, or another doubt; inactive = no such curve, though single readings can be large; an effect the other way counts as inactive or inconclusive.

CN(C)CCN(C(=O)C1CCN(S(=O)(=O)c2cccs2)CC1)c1nc2ccc(F)cc2s1	G9a block 28.2µM (no result: Sfp PPTase inh, Tau fibril FP, Tau fluor cs, FBPA coupling cs, Tau ThT inhib)
COc1ccc(-c2nn3c(COc4ccccc4)nnc3s2)cc1OC	Sfp PPTase inh inconclusive, G9a block inconclusive
COc1cccc(C(=O)NCCS(=O)(=O)N2CCOCC2)c1	G9a block 22µM (no result: Sfp PPTase inh, Tau fibril FP, Tau fluor cs, FBPA coupling cs, Tau ThT inhib)
C#CCOCCOCCOCCNc1nc(N2CCN(C(=O)Cn3cc(CCCN=C(N)N)nn3)CC2)nc(N2CCN(C(=O)Cn3cc(CCCN=C(N)N)nn3)CC2)n1	G9a block 25µM
COc1ccc(Cl)cc1NC(=O)CN(C)CC(=O)NC(C)c1ccccc1 (stereo not given)	none
CCN(CC)CCNC(=O)c1cc2ccccc2nc1Cl	G9a block inconclusive
COC(=O)C(C)N1C(=O)S/C(=C/c2cc(C)n(-c3ccccn3)c2C)C1=O (stereo not given)	G9a block inconclusive
Cc1ccc(Cl)cc1NC(=O)c1cc(-c2ccc3c(c2)OCCO3)on1	Tau fibril FP inconclusive (no result: Sfp PPTase inh, FBPA coupling cs)
CC(C)(C)c1ccc(NC(=O)c2ccsc2)cc1	Sfp PPTase inh 79µM
Cc1ccc(S(=O)(=O)N2CCOCC2)cc1NC(=O)c1cc([N+](=O)[O-])ccc1N1CCOCC1	G9a block 56µM (no result: Sfp PPTase inh, Tau fibril FP, Tau fluor cs, FBPA coupling cs, Tau ThT inhib)
COc1cc2c(cc1OC)CN(c1ccc(F)cc1[N+](=O)[O-])CC2	Sfp PPTase inh 25µM, G9a block 35µM (no result: Tau fibril FP, Tau fluor cs, Tau ThT inhib)
CC(=O)Nc1ccc(N=Nc2c(C)[nH]n(C(N)=S)c2=O)cc1	Sfp PPTase inh 39.8µM, G9a block 44.7µM, Tau ThT inhib 8.91µM
Nc1c(Cl)ncnc1N/N=C/c1ccnc2ccccc12	Sfp PPTase inh 35µM, G9a block inconclusive
CCN(CCO)c1ccc(N=Nc2cc(C)[nH]n2)cc1	Tau ThT inhib 10µM (no result: G9a block)
Cc1ccc(N(C)S(=O)(=O)c2ccc3[nH]c(=O)ccc3c2)cc1	Tau fibril FP inconclusive, Tau fluor cs inconclusive (no result: Sfp PPTase inh, FBPA coupling cs)
CCCC(=O)Nc1cc(-c2nnc3c4ccccc4c(C)nn23)ccc1C	none (no result: Sfp PPTase inh, FBPA coupling cs)
COc1ccc(NC(=O)COC(=O)C2CC2)c(OC)c1	none (no result: Sfp PPTase inh, Tau fibril FP, Tau fluor cs, FBPA coupling cs, Tau ThT inhib)
CCOC(=O)c1ccccc1NC(=O)N1CCOc2ccc(Cl)cc21	G9a block inconclusive, Tau fluor cs 3.16µM[quencher] (no result: Sfp PPTase inh, FBPA coupling cs)
CCOc1ccc(S(=O)(=O)Nc2cc(SCC(=O)O)c(O)c3ccccc23)cc1	G9a block inconclusive, FBPA coupling cs -61.5 (no result: Tau fibril FP, Tau fluor cs, Tau ThT inhib)
Cn1c(-c2sccc2OCc2ccc(Cl)cc2Cl)n[nH]c1=S	G9a block 3.2µM
O=C(NCC(c1cccnc1)N1CCc2ccccc2C1)C(=O)Nc1ccccc1 (stereo not given)	G9a block inconclusive, Tau ThT inhib 1.6µM (no result: Sfp PPTase inh, FBPA coupling cs)
CC(C(=O)Nc1ccc(N(C)C)cc1)N1C(=O)c2ccccc2S1(=O)=O (stereo not given)	G9a block 14µM (no result: Sfp PPTase inh, Tau fibril FP, Tau fluor cs, FBPA coupling cs, Tau ThT inhib)
C#CCOCCOCCOCCNc1nc(N2CCN(C(=O)Cn3cc(CCO)nn3)CC2)nc(N2CCN(C(=O)[C@H](C(C)C)n3cc(CCO)nn3)CC2)n1	G9a block 45µM
CCOc1cccc(C(=O)Nc2ccccc2C(=O)N2CCN(C)CC2)c1	none (no result: G9a block, Tau fibril FP, Tau fluor cs, Tau ThT inhib)
Cc1ccc(Nc2nnc(SCC(=O)Nc3ncc(S(=O)(=O)c4ccc([N+](=O)[O-])cc4)s3)s2)cc1	Tau fluor cs inconclusive
CCOC(=O)C1CCCN(Cc2cc(OC)c(O)c(OC)c2)C1 (stereo not given)	G9a block inconclusive
CCOC(=O)N1CCc2c(sc3c2c(=O)n(Cc2ccccc2)c(=O)n3Cc2cccc(Cl)c2)C1	none (no result: Sfp PPTase inh, FBPA coupling cs)
CCCCC(C(=O)N/N=C/c1ccccn1)C(=O)N/N=C/c1ccccn1	Sfp PPTase inh 35µM, G9a block inconclusive
CC(C)c1ccc(N(C(=O)c2snc(C(N)=O)c2N)C(C(=O)NCC2CCCO2)c2ccc(N(C)C)cc2)cc1 (stereo not given)	G9a block 12.6µM (no result: Tau fibril FP, Tau fluor cs, Tau ThT inhib)
CN(C)C(=O)c1ccc(-c2nccc(-n3ccnc3)n2)cc1	none (no result: Tau fibril FP, Tau fluor cs, Tau ThT inhib)
CC1CCCC(NC(=O)CN2C(=O)c3cccnc3Oc3ccc(Cl)cc32)C1C (stereo not given)	none (no result: Tau fibril FP, Tau fluor cs, Tau ThT inhib)
CCCNC(=O)CSc1cn(CC(=O)N2CCCCCC2)c2ccccc12	none (no result: Sfp PPTase inh, FBPA coupling cs)
Cc1cc(C)cc(NC(=O)Cn2cc(C(=O)C3CCCCC3)c3ccccc32)c1	none (no result: Sfp PPTase inh, FBPA coupling cs)
